# Laboratory results from PubChem BioAssay AID504333 (National Center for Advancing Translational Sciences (NCATS), 2011).
# The campaign covered roughly 360,000 compounds. About 16,000 (4.4%) were called active. A call without a number means that no potency is given here. Another 9% or so got no clear call; they are omitted. Calls come from the whole dose curve; as a rule, active = well fitted inhibition curve with a large enough effect; inconclusive = small, poorly fitted or top-dose-only effect; inactive = no such curve, though single readings can be large or run the other way. The sample as a whole holds a higher share of actives than the screen did.
# Target: Bromodomain adjacent to zinc finger domain protein 2B (Homo sapiens) (UniProt Q9UIF8)
# Sequence (Q9UIF8 whole entry, looked up, the tested form may be a part): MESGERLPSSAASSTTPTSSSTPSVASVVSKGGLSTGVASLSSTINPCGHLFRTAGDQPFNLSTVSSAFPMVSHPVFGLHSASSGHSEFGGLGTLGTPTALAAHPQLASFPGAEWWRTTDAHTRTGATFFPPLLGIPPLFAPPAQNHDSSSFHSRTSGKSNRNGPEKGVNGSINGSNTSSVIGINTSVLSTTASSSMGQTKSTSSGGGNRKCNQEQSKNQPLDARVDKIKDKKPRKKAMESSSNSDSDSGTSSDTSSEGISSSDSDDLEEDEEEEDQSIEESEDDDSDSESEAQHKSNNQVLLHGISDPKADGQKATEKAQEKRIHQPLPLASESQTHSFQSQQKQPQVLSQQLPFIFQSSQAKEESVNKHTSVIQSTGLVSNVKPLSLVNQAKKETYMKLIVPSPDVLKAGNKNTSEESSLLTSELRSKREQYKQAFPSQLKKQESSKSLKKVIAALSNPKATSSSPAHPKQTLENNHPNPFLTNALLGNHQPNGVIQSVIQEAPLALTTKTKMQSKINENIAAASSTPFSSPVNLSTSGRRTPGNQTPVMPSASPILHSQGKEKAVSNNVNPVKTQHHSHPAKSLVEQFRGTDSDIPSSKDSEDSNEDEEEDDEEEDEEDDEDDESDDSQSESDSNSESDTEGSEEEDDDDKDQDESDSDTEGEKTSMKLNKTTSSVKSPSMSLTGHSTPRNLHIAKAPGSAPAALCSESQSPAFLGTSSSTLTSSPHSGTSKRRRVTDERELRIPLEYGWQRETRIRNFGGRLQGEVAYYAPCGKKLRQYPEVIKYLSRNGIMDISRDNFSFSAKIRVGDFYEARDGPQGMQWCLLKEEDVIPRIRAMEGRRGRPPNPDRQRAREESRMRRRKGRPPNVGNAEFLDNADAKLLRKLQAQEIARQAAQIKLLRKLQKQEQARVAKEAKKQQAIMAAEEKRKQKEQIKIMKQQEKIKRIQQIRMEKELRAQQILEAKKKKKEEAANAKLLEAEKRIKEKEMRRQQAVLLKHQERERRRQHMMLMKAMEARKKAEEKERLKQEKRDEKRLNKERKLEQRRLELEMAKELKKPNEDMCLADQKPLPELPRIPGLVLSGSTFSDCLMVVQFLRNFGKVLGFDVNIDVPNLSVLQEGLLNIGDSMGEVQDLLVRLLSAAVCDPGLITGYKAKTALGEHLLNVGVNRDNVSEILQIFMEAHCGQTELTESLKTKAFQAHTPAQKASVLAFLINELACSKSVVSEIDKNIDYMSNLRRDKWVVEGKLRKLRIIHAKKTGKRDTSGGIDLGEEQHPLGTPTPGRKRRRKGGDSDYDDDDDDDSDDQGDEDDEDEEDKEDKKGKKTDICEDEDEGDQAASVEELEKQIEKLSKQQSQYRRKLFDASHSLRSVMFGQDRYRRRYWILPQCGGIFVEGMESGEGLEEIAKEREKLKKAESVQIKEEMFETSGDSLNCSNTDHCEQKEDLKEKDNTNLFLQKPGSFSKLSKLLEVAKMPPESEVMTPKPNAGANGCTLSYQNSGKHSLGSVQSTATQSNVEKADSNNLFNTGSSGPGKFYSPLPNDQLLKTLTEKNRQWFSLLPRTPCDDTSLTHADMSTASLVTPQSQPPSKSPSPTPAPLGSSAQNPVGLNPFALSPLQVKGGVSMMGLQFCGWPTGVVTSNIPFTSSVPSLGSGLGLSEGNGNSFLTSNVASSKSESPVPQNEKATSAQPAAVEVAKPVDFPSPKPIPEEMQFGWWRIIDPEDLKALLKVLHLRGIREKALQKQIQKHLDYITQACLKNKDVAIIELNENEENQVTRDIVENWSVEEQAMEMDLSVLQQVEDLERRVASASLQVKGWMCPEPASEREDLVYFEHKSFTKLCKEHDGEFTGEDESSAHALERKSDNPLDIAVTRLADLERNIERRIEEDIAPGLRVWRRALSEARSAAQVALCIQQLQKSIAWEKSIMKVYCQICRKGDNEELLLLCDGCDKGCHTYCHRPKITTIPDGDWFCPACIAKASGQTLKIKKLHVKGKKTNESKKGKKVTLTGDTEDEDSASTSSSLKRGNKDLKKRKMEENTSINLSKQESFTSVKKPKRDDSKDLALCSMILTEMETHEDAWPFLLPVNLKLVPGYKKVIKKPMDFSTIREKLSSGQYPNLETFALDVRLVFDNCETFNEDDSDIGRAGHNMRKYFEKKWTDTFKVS
# Assay: qHTS Assay for Inhibitors of BAZ2B; note: nearly all actives have a fitted effect of over 60% in size
# Details: AlphaScreen BAZ2B-H3K14Ac peptide displacement; series mostly up to 114 µM
# Procedure, shortened: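 Inhibition is scored as reduced AlphaScreen emission. The BAZ2B/b-H3(5-23)K14Ac complex (50 nM each) in PBS pH 7.4, 0.01% Tween-20 meets compound (up to 110 uM) for 30 min at RT before bead addition.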
# Potency is the fitted concentration of half-maximal effect.
row,Compound,Potency
1,CCc1ccc(NC(=O)CCCc2nnc3n(CCCOC)c(=O)c4sccc4n23)cc1,inactive
2,CC(C)C(c1nnnn1C(C)(C)C)N1CCN(Cc2cccnc2)CC1 (centres undefined),56.2 µM (active)
3,Cc1ccc(N=C2NC(=O)/C(=C/C=C/c3ccco3)S2)cc1C,44.7 µM (active)
4,CC1=C(C(=O)OCc2ccc(C)cc2)C(c2ccccc2Cl)CC(=O)N1 (centres undefined),inactive
5,CCOC(=O)c1cnc2c(C)cc(Cl)cc2c1NCCc1ccc(OC)c(OC)c1,inactive
6,COCCCn1c(SCC(=O)Nc2ccccc2)nnc1-c1ccncc1,inactive
7,CC(C)(C)OC(=O)N1CCC(c2c(C(=O)N3CCc4ccccc4C3)cnn2-c2ccc(F)cc2)CC1,inactive
8,CC1=NN(c2ccccc2)C(=O)C1C(=O)c1ccc([N+](=O)[O-])cc1 (centres undefined),inactive
9,C[N+]1(CCNC(=O)/C=N/O)CCCCC1,79.4 µM (active)
10,Cc1noc(C)c1/C=N/Nc1ccc2ccccc2n1,inactive
11,O=C(Cn1ccc(=O)[nH]c1=O)Nc1ccc(C(=O)O)c(O)c1,inactive
12,O=C1N/C(=C/c2cccs2)C(=O)N1Cc1ccc(F)cc1,inactive
13,COc1ccc(-c2nc3n(c2Br)CCC3)cc1,50.1 µM (active)
14,Cc1ccc(-n2[nH]c(C)c(/C=N/N3C(=O)c4cccc5cccc(c45)C3=O)c2=O)cc1,inactive
15,COc1ccc(N2CCN(C(=O)CSCc3nc(-c4ccccc4Cl)oc3C)CC2)cc1,inactive
16,O=S(=O)(N/N=C\c1cccn1-c1ccccc1)c1ccc2ccccc2c1,35.5 µM (active)
17,COc1cc(/C=C2/SC(=S)N(Cc3ccccc3)C2=O)cc(OC)c1O,12.6 µM (active)
18,CC1CCN(S(=O)(=O)c2ccc3c(ccn3CCC(=O)NCc3ccc(N(C)C)cc3)c2)CC1,28.2 µM (active)
19,CC(C)CNc1ncnc2c1nnn2C,inactive
20,COc1ccc(-c2c(C#Cc3ccccc3)c3ccccc3n2C)cc1,inactive
21,Cc1ccc2c(=O)cc(C(=O)Nc3sc4c(c3C(=O)NCc3cccnc3)CCCC4)oc2c1,inactive
22,Cn1cccc1/C=C1\SC(=O)N(CC(=O)Nc2ccc(F)cc2)C1=O,inactive
23,Cc1nc(Nc2ccc3c(c2)OCCO3)c2nnn(Cc3ccccc3Cl)c2n1,inactive
24,O=c1c2ccccc2c(-c2ccc(Br)cc2)nn1Cc1ccccc1,inactive
25,O=C(CCn1ccc([N+](=O)[O-])n1)Nc1nccs1,inactive
26,COc1ccc(-c2noc(CSc3nc4ccc(C)cc4[nH]3)n2)cc1,inactive

row,Compound,Potency
1,O=C(CSc1nc2c(c(=O)[nH]1)CN(Cc1ccc(F)cc1)CC2)Nc1ccccc1Cl,inactive
2,CCN1CCN(c2cc(C)c3cc(NC(=O)c4cc(Cl)ccc4OC)ccc3n2)CC1,inactive
3,CNc1ccc(-c2nc(-c3ccco3)no2)cc1[N+](=O)[O-],inactive
4,CC(=O)Nc1ccc(S(=O)(=O)N2CCN(c3ccccc3)CC2)cc1,inactive
5,CC(=O)c1sc(N/N=C\c2ccc(C)cc2)nc1C,inactive
6,CC1CCCC(C)N1C(=O)CN1CCN(c2nc(-c3ccc(F)cc3)cs2)CC1 (centres undefined),70.8 µM (active)
7,COc1ccc(OC)c(NC(=O)CN(C)CCOc2ccc(Br)cc2)c1,inactive
8,COC(=O)c1cn(C(=O)c2ccc(Cl)cc2)c2ccccc12,inactive
9,CN(C)CCCN(C(=O)c1ccc(S(=O)(=O)N2CCCc3ccccc32)cc1)c1nc2ccc(F)cc2s1,28.2 µM (active)
10,CC1CC(C)CN(CC(=O)Nc2ccc(S(N)(=O)=O)cc2)C1 (centres undefined),inactive
11,CCCCN1CC(c2nc3ccccc3n2CCCCOc2ccc(C)cc2C)CC1=O (centres undefined),inactive
12,O=C(Nc1ccc(S(=O)(=O)N2CCC(c3nc4ccccc4s3)CC2)cc1)c1ccccc1F,inactive
13,COc1ccc(OCCCCN2CCC(C)CC2)cc1,79.4 µM (active)
14,CCc1nnc(SCc2nc(-c3cccc(C)c3)oc2C)c2cc3sc(C)cc3n12,inactive
15,Cc1cc(/C=C2/SC(=O)N(CC(=O)OC(C)C)C2=O)c(C)n1C,inactive
16,Cc1ccccc1NC(=O)CN1C(=O)N/C(=C\c2cccn2-c2cccc(C(=O)O)c2)C1=O,20 µM (active)
17,O=[N+]([O-])C(=c1ccc2c(c1)N1C3=C(CCCC3)CC3CCCCC31N=2)[N+](=O)[O-] (centres undefined),44.7 µM (active)
18,Cc1cccc(N=Nc2c(O)[nH]c3ccc(F)cc23)c1,inactive
19,Cc1ccccc1CNC(=O)C1CCCN(S(=O)(=O)N(C)c2ccc(F)cc2)C1 (centres undefined),inactive
20,COc1cccc(OC)c1C(=O)N1CCN(Cc2cccnc2)CC1,50.1 µM (active)
21,COc1ccc2sc(-c3ccc(N(C)C)cc3)c(C#CCO)c2c1,89.1 µM (active)
22,CCn1c(-c2cc(OC)ccc2OC)csc1=Nc1c(C)n(C)n(-c2ccccc2)c1=O,inactive
23,CC(C)C(c1nnnn1Cc1ccccc1)N1CCC(C(N)=O)CC1 (centres undefined),inactive
24,COc1ccc(C2C=C(c3ccc(Br)cc3)Nc3nc(NS(C)(=O)=O)nn32)cc1 (centres undefined),inactive
25,COc1cc(/C=C2/C(=O)NN(c3cccc(Cl)c3)C2=O)cc(Br)c1O,39.8 µM (active)
26,CCOC(=O)c1cc(-c2ccc(OC)c(S(=O)(=O)Nc3ccc(OC)cc3OC)c2)on1,inactive

row,Compound,Potency
1,Cc1cc(C(=O)O)ccc1[N+](=O)[O-],inactive
2,O=C(/C=C/c1ccccc1)N1CCN(Cc2cc(=O)n3nc(-c4ccccc4F)sc3n2)CC1,inactive
3,COc1ccc(Cc2nc3ccc(C(=O)NCc4ccc(OC)cc4OC)cc3o2)cc1,inactive
4,COc1cccc(/C=N/Nc2ccc(Cl)nn2)c1,inactive
5,O=C(CN1C(=O)C2C3C=CC(C3)C2C1=O)NCCc1ccccc1Cl (centres undefined),inactive
6,CCOC(=O)c1c(-c2ccccc2)oc2ccc(OCC(N)=O)cc12,inactive
7,COc1ccc(CC(=O)Nc2nc(-c3ccc(F)c(F)c3)cs2)cc1OC,inactive
8,Cc1cccc(N2CCN(C(=O)/C=C/c3ccco3)CC2)c1C,50.1 µM (active)
9,CCCC(=O)N1CCN(c2nc3c(OC)ccc(C)c3s2)CC1,inactive
10,O=C(Nc1ccc(Oc2ccccc2)cc1)C1CCN(S(=O)(=O)c2ccc(Cl)cc2)CC1,inactive
11,COc1ccccc1CNC(=O)c1ccc(CS(=O)c2ccccc2Cl)o1 (centres undefined),inactive
12,CCc1ccc(NC(=O)CSc2nc3c([nH]c4ccccc43)c(=O)n2-c2cccc(OC)c2)cc1,inactive
13,COc1ccccc1C(c1nnnn1CC1CCCO1)N1CCN(c2ccccc2)CC1 (centres undefined),56.2 µM (active)
14,O=C1c2ccccc2NC(c2ccc(-c3cccc(Cl)c3)o2)N1O (centres undefined),inactive
15,Cc1n[nH]c(=O)nc1N/N=C/c1cccs1,17.8 µM (active)
16,O=C(Nc1ccc2nc(SCC(=O)N3CCc4ccccc43)sc2c1)c1ccccc1F,inactive
17,Cc1ccc(N(CC(=O)NCc2ccc(Cl)cc2)S(=O)(=O)N(C)C)cc1,inactive
18,CCOc1ccc(-c2cc3nc(C4CCN(C(=O)OC(C)(C)C)CC4)c(C(=O)Nc4cccc(CC)c4)cn3n2)cc1,inactive
19,O=C(CC(NCc1cccnc1)C(=O)O)Nc1ccc(O)cc1 (centres undefined),inactive
20,Cc1cccc(CSc2nc3ccncc3n2Cc2ccc(C(=O)O)cc2)c1,inactive
21,CN(C)S(=O)(=O)c1ccc(C(=O)N(Cc2cccnc2)c2nc3c(F)cc(F)cc3s2)cc1,inactive
22,COc1ccccc1C1=Nc2cccc3cccc(c23)N1,39.8 µM (active)
23,CCOC(=O)C1CCN(S(=O)(=O)c2cc(F)ccc2OC)CC1,inactive
24,COc1ccc(-c2cc(C(F)(F)F)nc(SCC(=O)N(C)Cc3ccccc3)n2)cc1OC,inactive
25,O=C(Nc1ccccc1)c1nnsc1S(=O)(=O)c1ccc(Cl)cc1,44.7 µM (active)
26,Cc1ccc(Nc2nc(Cl)c(C=O)s2)cc1,inactive

row,Compound,Potency
1,Cc1ccc(SCC(=O)Nc2ccc3oc(-c4ccccc4F)nc3c2)cc1,inactive
2,CCOC(=O)c1c(C)[nH]c(C)c1S(=O)(=O)N1CCC(C(=O)Nc2ccc(C)c(Cl)c2)CC1,inactive
3,CN(C)/N=C/c1cc(Cl)cc([N+](=O)[O-])c1O,44.7 µM (active)
4,Cc1cc(Cl)ccc1OCCCC(=O)NCc1ccccn1,inactive
5,O=S(=O)(c1cccc2nonc12)N1CCN(c2cccc(Cl)c2)CC1,50.1 µM (active)
6,CCOC(=O)c1[nH]c(C)c(CCC(=O)N2CCN(c3ccccc3)CC2)c1C,inactive
7,Cc1ccc(-n2ncc3c(NCCCn4ccnc4)ncnc32)cc1Cl,44.7 µM (active)
8,CCc1nnc2c3ccccc3nc(N3CCN(c4ccc(C)cc4C)CC3)n12,inactive
9,CCOc1ccccc1CNC(=O)Nc1cn(CC(C)C)c(=O)c2ccccc12,inactive
10,COc1ccc(CNC(=O)c2cc3c(=O)[nH]c4ccc(C)cc4c3s2)c(OC)c1,inactive
11,Cc1c(Cl)cccc1NC(=O)CCS(=O)(=O)c1ccc2c(c1)oc(=O)n2C,inactive
12,COc1cccc(CNC(=O)c2ccc3c(Cl)c4c(nc3c2)CCCC4)c1,inactive
13,Cc1cc(CO)nn1-c1ccc([N+](=O)[O-])cc1,inactive
14,O=C(CCn1ccc2cc(S(=O)(=O)N3CCCC3)ccc21)NCc1cccc(Cl)c1,inactive
15,COc1ccc(CNC(=O)Cn2nnc(-c3ccccc3F)n2)cc1,inactive
16,COc1cc2ccccc2cc1C(=O)Nc1nc(C)c(C(C)=O)s1,inactive
17,CCc1cccc(NC(=O)CSc2nccn2C)c1,inactive
18,COc1ccc(NC(=O)CSc2nc3ccccc3n2CC(=O)N2CCCCC2C)cc1 (centres undefined),inactive
19,COC(=O)c1sccc1S(=O)(=O)N(CC(=O)Nc1ccc(C)c(F)c1)c1ccc(C)c(C)c1,inactive
20,Cc1cccc(Nc2nc(C)nc(N)c2S(=O)(=O)c2ccccc2)c1,inactive
21,CCOC(=O)N1CCN(CC(=O)Nc2ccc(F)cc2)CC1,inactive
22,Cc1ccc(OCCCC(=O)Nc2ccc(N3CCOCC3)cc2)cc1,inactive
23,c1ccc(COc2ccccc2CNCc2cccnc2)cc1,inactive
24,CCCN(CCC)C(=O)C1CCCN(c2ncnc3c2nc2n3CCCCC2)C1 (centres undefined),inactive
25,CCOC(=O)C1CCN(C(=O)/C=C/c2cc(OC)c(OC)c(OC)c2)CC1,inactive
26,CCOC(=O)c1c(-c2ccc(OC)cc2)oc2ccc(OCc3ccc(C(=O)OC)cc3)cc12,inactive
